For 10 compounds, growth results are on record in PubChem BioAssay (NCI).

Each structure is given as a SMILES string. The panel holds about 83,000 compounds, 20% with a hit somewhere; the sample as a whole holds those more often.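 Growth was measured after 48 h exposure to one concentration of compound in 96-well plates. Values under 10 count as active.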 Unmarked numbers belong to inactive results. Active and inactive are the calls of the source.

Assay in all cases: NCI-60 one-dose screen, 48 h (100 = growth as untreated, 0 = no growth, -100 = all killed)
Settings in all cases: 10 µM unless noted

In assay [1] the test system is HCT-15 colon.
For assay [2], the system named is HT29 colon.
Assay [3] deals with SNB-75 CNS.
The test system of assay [4] is SNB-19 CNS.
The subject of assay [5] is PC-3 prostate.
The subject of assay [6] is SK-MEL-5 melanoma.
Assay [7] deals with UACC-62 melanoma.
Assay [8] concerns LOX IMVI melanoma.
The subject of assay [9] is SK-MEL-28 melanoma.

As for `CCN(CC)CC(=O)Nc1c(C)cccc1C`, the growth in assay [1] was 98.1%; in [2], 111%; in [3], 95.5%; in assay [4], 106%; in [5], 100%; in assay [6], 93.2%. The growth in assay [7] was 105%; in assay [8], 100%; in assay [9], 110%.
On to `COc1ccc2c(c1)nnn1c3ncccc3c(N=O)c21`, for which the growth is -33.2% (active) in [1]; -48.8% (active) in [2]; -23.3% (active) in [3]; -4.29% (active) in assay [4]; 9.89% (active) in [5]; 36% in [6]. Also, the growth in assay [7] is -76.8% (active); in assay [8] it was -59.1% (active); in [9], 16.2%.
In the case of `CC(C)C(=O)Nc1nc2c(s1)CCCc1ccn(S(=O)(=O)c3ccccc3)c1-2`, the growth in [1] was 94%; in [2] it was 83.7%; in assay [3], 89.4%; in assay [4], 110%; in assay [5], 85.3%; in assay [6], 93.3%. Moreover, the growth was 87% in assay [7], 96.9% in assay [8] and 106% in assay [9].
For the compound `CN1CCN(CC(=O)N(C)c2ccc(N=C(c3ccccc3)c3c(O)[nH]c4ccc(C#N)cc34)cc2)CC1`, the growth in assay [1] is 64.7%; in assay [2] it was 10.7%; in assay [3], 3.45% (active); in assay [4], 61.1%; in assay [5] it was 36.4%; in assay [6], 25.8%. Also, the growth was 68.1% in [7], 13.2% in assay [8] and 53% in [9].
For `CCCOC(=O)c1ccc([N+](=O)[O-])o1`, the growth is 102% in assay [1]; 92.2% in [2]; 83.7% in [3]; 111% in [4]; 91.6% in [5]; 116% in [6]. The values for the growth in [7], in [8] and in assay [9] were 104%, 101% and 106%, respectively.
On to `CCCC(=O)Oc1ccc(/C(=C(\C)c2ccc(OC)cc2)c2ccc(OCCN3CCCCC3)cc2)cc1`, for which the growth in assay [1] is 64.1%; in assay [2], 1.78% (active); in assay [3] it was 73%; in assay [4] it was 91%; in [5], 64.7%; in assay [6], 68.8%. For the same compound, the growth in [7] was 63.6%; in [8] it was 68.5%; in [9], 63.9%.
As to `CCc1c(C)c2cc3c(c(C)c2oc1=O)OCC(=O)N3`, the growth in assay [1] was 67.2%; in assay [2], 64.1%; in assay [3] it was 14.3%; in assay [4], 64.3%; in [5], 80.4%; in [6], 81.1%. In addition, the values for the growth in [7], in assay [8] and in [9] were 69.6%, 65.3% and 92.7%, respectively.
Turning to `CC1(C)CC(=O)C2=C(C1)OC1=C(C(=O)CC(C)(C)C1)C2c1ccc(OCc2cn(-c3ccc(F)cc3F)nn2)cc1`, the growth is 105% in assay [1]; 96.9% in [2]; 104% in [3]; 99.9% in [4]; 77.7% in assay [5]; 58.4% in assay [6]. For the same compound, the growth in [7] was 58.6%; in assay [8] it was 97.7%; in assay [9], 103%.
Regarding `OC[C@@H](O)C(O[C@@H]1O[C@H](CO)[C@H](O)[C@H](O)[C@H]1O)[C@H](O)[C@@H](O)CO` (stereo not given in full), the growth in assay [1] is 98.2%; in assay [2] it was 103%; in assay [3] it was 98.6%; in [4], 107%; in [5] it was 86.6%; in assay [6] it was 106%. For the same compound, the figures for the growth in [7], in assay [8] and in assay [9] were 99.1%, 98.8% and 110%, respectively.
For the compound `O=C1c2ccccc2C(=O)c2c(NCCN=Cc3c(O)ccc4ccccc34)cccc21`, the growth is 77% in assay [1]; 88% in [2]; 84% in [3]; 84.9% in [4]; 84.5% in [5]; 86.7% in assay [6]. Moreover, the growth in [7] is 85.8%; in assay [8], 66.7%; in [9], 117%.
